From PubChem
This is one part of a sample in which hits are shown more often than they occur.
PNC inhibitor: blocks assembly of the perinucleolar compartment; PC3M PTB-GFP, PNC prevalence imaging, 16 h; stronger effect = lower value; activity change (PNC), negative = inhibition, % at 10 µM; 3.1% of 140,000 active; AID 2417;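 active = readout at or below -70, meaning at least 70% loss of cells showing the perinucleolar compartment, a nuclear body marking cancer cells; inconclusive = readout between -30 and a set limit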
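PC3M cells stably expressing PTB-GFP, 750–1000 cells/well, treated 16 h at 37 °C with compound (23 nl of library stock), in duplicate. After paraformaldehyde fixation and Hoechst stain, imaged at 20x; PNC prevalence scored by image analysis.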
IMPase cell inh: cell-permeable inhibitors of inositol monophosphatase (IMPase); P97697; 120,000 tested, under 10 active; AID 901; inhibition (IP1 accumulation), % at 46.1 µM; CHO-M1 cells, IP1 accumulation, HTRF TR-FRET ratio; active = well fitted curve in the direction sought with a large enough effect in the signal ratio, not every such curve was filed as active; inconclusive = small, poorly fitted or top-dose-only effect, or a change in a side signal; inactive = no such curve, though single readings can be large or run the other way; the % refers to the signal ratio;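 note: cells stimulated with carbachol in lithium chloride buffer; higher means more IMPase inhibition seen as more IP1 and lower FRET ratio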
Target sequence (P97697 whole entry, looked up): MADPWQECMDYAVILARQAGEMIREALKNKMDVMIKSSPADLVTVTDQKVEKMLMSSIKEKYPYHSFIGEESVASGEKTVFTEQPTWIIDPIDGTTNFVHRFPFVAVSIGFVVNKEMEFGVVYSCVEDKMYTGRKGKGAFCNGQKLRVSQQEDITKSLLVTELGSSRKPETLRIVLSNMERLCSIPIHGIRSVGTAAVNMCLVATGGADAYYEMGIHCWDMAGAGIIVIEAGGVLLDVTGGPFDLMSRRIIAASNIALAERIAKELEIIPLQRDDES
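CHO-M1 cells (CHO stably expressing M1 receptor), compound up to 46 uM final, stimulated with carbachol (50 uM as added) in buffer with 50mM LiCl, pH 7.4, 30 min at 37C. Cytosolic IP1 read by TR-FRET; AC50 from Hill fits.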
LMNA splice mod: LMNA splicing modulation. HeLa LMNA splicing GFP/RFP minigene ratio, 48 h. Potency, µM (highest dose often 46.1 µM), usual class: inhibitors. 0.01% of 200,000 active. AID 1487; active = well fitted inhibition curve with a large enough effect in the signal ratio, with a control signal flat, not every such curve was filed as active; inconclusive = small, poorly fitted or top-dose-only effect, or effect the other way, or a change in a side signal; the % refers to the signal ratio
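S3 HeLa stable clones carrying a lamin A-EGFP splicing minigene plus DsRed2 were seeded at 600 cells/well in Opti-MEM with 2% FBS, pin-dosed and incubated 48 h at 37°C. Acumen cytometry (488 nm) gave the GFP/RFP total-intensity ratio.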
A number is an active result; 0 = inactive; ? = inconclusive; - = no result given; [ ] = dose if it differs, or a comment.

SMILES | PNC inhibitor | IMPase cell inh | LMNA splice mod
COCCn1c(SCC(=O)Nc2sc(C)c(C)c2C#N)nnc1-c1ccc(OC)cc1 | 0 | 0 | ?
O=C(c1ccccc1)c1nnc(-c2ccncc2)o1 | 0 | 0 | 0
CCN1CCc2c(sc(NC(=O)c3ccc(S(=O)(=O)N4CCOCC4)cc3)c2C(N)=O)C1 | 0 | 0 | 0
COCCNC(=O)c1c[nH]c2cc(OC)c(OC)cc2c1=O | ? | 0 | 0
COc1ccc(/C=C2/SC(=O)N(NS(=O)(=O)c3ccccc3)C2=S)cc1OC | 0 | 0 | 0
NC(=O)c1ccc(-n2nnnc2Oc2ccccc2C(=O)N2CCOCC2)cc1 | -122.4 | 0 | 0
COc1cc2c(cc1OC)C(c1cc3cc4c(cc3[nH]c1=O)OCO4)N(C(=O)C1CC1)CC2 (stereo not given) | -100.0 | 0 | ?
Cc1cc(C)c(-c2csc(NC(=O)c3cc([N+](=O)[O-])ccc3N3CCOCC3)n2)c(C)c1 | 0 | - | ?
COc1ccc(-n2cc(-c3ccc(C)cc3)[n+]3c2SCC3)cc1 | ? | 0 | ?
CCCCN(C)C(=O)CN1C(=O)c2cccnc2Oc2ccc(Cl)cc21 | - | - | 0
O=C(COC(=O)/C=C/c1cccs1)NC(=O)Cc1ccccc1 | - | - | 0
CCCS(=O)(=O)n1nc(-c2ccc(Br)cc2)cc1N | -119 | 0 | 0
CC(C)CN1C(=O)c2ccc(C(=O)Nc3nccs3)cc2C1=O | ? | 0 | 0
CC(Oc1ccccc1)C(=O)N=Nc1c(O)[nH]c2ccc(Br)cc12 (stereo not given) | - | - | 0
CCOc1ccc(C2=Nn3c(nnc3-c3ccccc3OC)SC2)cc1 | -86 | 0 | ?
CC(C)Cn1cc(NC(=O)NCc2cccc(Cl)c2)c2ccccc2c1=O | - | - | 0
COc1cccc(-c2nc(C(N)=O)c3[nH]c(=O)n(-c4cccc(Cl)c4)c3n2)c1OC | 0 | 0 | 0
COc1ccc(NC(=O)/C(C#N)=C\c2cc(C)n(-c3ccc(Oc4ccc([N+](=O)[O-])cn4)cc3)c2C)cc1 | 0 | 0 | 0
CN1CC=C2C(C#N)=C(N)C(C#N)(C#N)[C@H](c3ccoc3)[C@H]2C1 | -81 | 0 | 0
Cc1ccccc1-n1c(SCc2c(C)noc2C)nnc1-c1cccnc1 | ? | 0 | 0
O=C(Cn1ccn(-c2cccc(Cl)c2)c(=O)c1=O)c1ccc(F)cc1 | - | - | 0
CCC(=O)Nc1ccc(OC)cc1OC | ? | 0 | 0
COc1cc(NC(=O)COC(=O)Cc2ccc(-c3ccccc3)cc2)cc(OC)c1 | -102 | - | ?
Cn1c[n+](C)cc1-c1ccc(/C(N)=N/O)cc1 | -80.3 | - | ?
CCCc1cc(=O)[nH]c(SCC(=O)Nc2c(C)cccc2C)n1 | 0 | 0 | 0
SMILES | PNC inhibitor | IMPase cell inh | LMNA splice mod
CCN1CCc2c(sc(NC(=O)Nc3ccc(Cl)c(Cl)c3)c2C(N)=O)C1 | -118 | - | ?
COc1ccc(C2CC(=O)c3c([nH]c(C(=O)OCc4ccccc4)c3C)C2)cc1 (stereo not given) | - | 0 | -
CC1(C)NC(=O)N(CCCCOc2ccc3ccccc3c2Cl)C1=O | 0 | 0 | ?
COc1ccc(NC(=S)NN(C)C(=S)Nc2ccc(OC)cc2)cc1 | -114 | - | ?
CCc1nc2ccccc2c(=O)n1NC(=O)c1c(O)c2cccc3c2n(c1=O)CCC3 | -83 | 0 | 0
CCOC(=O)c1c(C)oc2nc(C)nc(NCc3cccc(OC)c3)c12 | - | - | 0
CC(C)(O)c1cc(=O)sc2nc3ccccc3n12 | -100 | 0 | 0
CCOC(=O)c1[nH]c(C)c(C(=O)OCC(=O)N2CCc3ccccc32)c1C | 0 | 0 | 0
CCOC(=O)NCC(C#CCN(CC)CC)N(CC)CC (stereo not given) | -93 | 0 | 0
COCCNC(=O)C1CCN(Cc2cc3ccccc3n2Cc2ccc(C)cc2)CC1 | - | - | 0
Cc1ccc(CNC(=O)Cc2ccc(-n3cccc3)cc2)cc1 | 0 | - | ?
Cc1c(Cl)cccc1NC(=O)CNS(=O)(=O)c1cccs1 | - | - | 0
NC(=O)N/N=C/c1ccccc1OC(=O)c1ccccc1Br | - | - | 0
COCCCNCCOCCOc1ccccc1-c1ccccc1 | 0 | - | 0
O=C(C1Cc2ccccc2CN1S(=O)(=O)c1ccc(F)cc1)N1CCCCC1 (stereo not given) | 0 | 0 | 0
Cc1noc(C)c1COc1ccc(C(=O)OCc2nnc(-c3ccc(Cl)cc3)o2)cc1 | -84 | 0 | 0
C=CS(=O)(=O)c1ccc(Oc2ccc(S(=O)(=O)C=C)cc2)cc1 | -134 | - | ?
O=C(CCN1CCC(c2ccc(Cl)s2)=N1)c1ccc(Cl)s1 | - | - | 0
COC(=O)c1[nH]c2c(c1C)C(=O)CC(c1cccs1)C2 (stereo not given) | -85 | 0 | 0
Cc1cc(=O)oc2cc(OCC(=O)N3c4ccccc4CC3C)ccc12 (stereo not given) | -85 | 0 | ?
CCN1C(=O)c2cccc3c(S(=O)(=O)N(C(=O)c4ccncc4)c4ccc(OC)cc4)ccc1c23 | -84.8 | - | ?
O=C(Nc1ccc(CN2CCCCC2)cc1)c1ccc2c(c1)OCO2 | 0 | 0 | 0
COc1ccccc1N1CCN(C(=O)CCn2cnc3onc(-c4ccc(F)cc4)c3c2=O)CC1 | - | - | 0
Cc1ccc(C)c(NC(=O)CSc2nc3nccnc3c(=O)n2CCc2c[nH]c3ccccc23)c1 | - | - | 0
CSc1nc(-c2ccco2)cc(-c2ccccc2)c1C#N | 0 | ? | 0
SMILES | PNC inhibitor | IMPase cell inh | LMNA splice mod
CCc1ccc2c(c1)[C@H]1OCC[C@H]1[C@@H](c1cccs1)N2 | -109 | - | ?
OCC1CCCN(Cc2cn(Cc3ccccc3)nc2-c2cc3ccccc3o2)C1 (stereo not given) | - | - | 0
COC(=O)CCS(=O)(=O)c1cc(Cl)ccc1Cl | -138 | 0 | 0
COc1ccccc1CNC(=O)C1CCN(Cc2nc(-c3cccc(Cl)c3)oc2C)CC1 | 0 | ? | ?
COc1ccc(C(=O)C[n+]2cn(C(F)F)c3ccccc32)c(F)c1 | - | - | 0[9.22 µM]
O=C(Nc1ccccc1C(F)(F)F)N1CCOc2ccc(Cl)cc21 | - | - | 0
CC(Sc1nc(N2CCCCC2)c2c(c1C#N)CCCC2)C(=O)O (stereo not given) | -117 | 0 | 0
Cc1ccc(Cc2nc(-c3cccnc3)no2)cc1 | 0 | - | 0
CCCCNC(=O)CN1CCC2(O)CCCCC2C1c1ccccc1OC (stereo not given) | 0 | 0 | 0
Cc1ccc(CNC(=O)Cn2ncc3c([nH]c4ccc(C)cc43)c2=O)cc1 | - | - | 0
Cn1cc(Cl)c(C(=O)NNC(=S)NC2CCCCC2)n1 | -109.0 | - | 0
C/C(=N\NC(=S)NC1CCCCC1)c1ccc(O)cc1 | - | - | 0
COc1cccc(NC(=O)C(=O)NCCc2csc(-c3ccc(C)cc3)n2)c1 | - | - | 0
CCOC(=O)N1CCN(C(=O)c2cc3c(=O)[nH]c4ccccc4c3s2)CC1 | -119 | 0 | 0
CCN(CC)CCNS(=O)(=O)c1ccc(Cl)cc1 | ? | 0 | 0
O=C(N/N=C/c1c(Cl)cccc1Cl)c1ccc(F)cc1 | 0 | 0 | 0
COCCCNC(=O)C1CCCN(S(C)(=O)=O)C1 (stereo not given) | 0 | - | 0
OCCN1CC(O)C(O)C(O)C1CO (stereo not given) | - | - | 0
CC1=CN2C(=NC(=O)CC2(C)C(=O)N(CC(=O)NC2CCCC2)c2ccccc2C)C=C1 (stereo not given) | -100 | 0 | 0
Cc1cc(C)nc(N2CCCC(C(=O)Nc3nnc(C(C)C)s3)C2)n1 (stereo not given) | -100 | 0 | 0
CCc1ccc(CCC(=O)Nc2ncc(Cc3ccccc3Cl)s2)o1 | -91.0 | 0 | ?
COc1ccc(C)cc1NC(=S)NNC(=O)c1c(Br)cnn1C | - | - | 0
CCN1CCN(c2ncc3c(n2)CCN(CC(C)C)C3)CC1 | - | - | 0
CCOc1ccc(NC(=O)c2ccccc2OC)cc1 | ? | ? | 0
